These sequences were tested on RARa homodimer (NR concentration 270 nM) (assay: PBM binding z-score (relative to random genomic background probes); higher = stronger binding; sequences stand for … in GC…GCGATTGACAGCGTAGAATGAAGG).
How it was run: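 Custom Agilent 4×180K protein-binding microarrays carried double-stranded probes. Their 34-nt variable regions held direct-repeat seeds, single-nucleotide variants, half-site ablations and random human genomic background sequences. Arrays were incubated 1 h with ligand-free nuclear receptor dimers in PBS pH 7.4, 2% milk, 0.02% Triton X-100, 1 mM DTT, 0.2 mg/mL BSA and 0.4 mg/ml salmon testes DNA. Antibodies against each partner (one per run) detected binding, and scanned fluorescence was regression-normalized. Binding z-scores use random background probes as reference.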

Sequence | PBM binding z-score
ATATGTAGGCTAGGGTCATTCAGAAAGTAGGGAA | 1.2
CGAACTTGGTCACCAGGACAGTGAAGAGGTTGGA | -0.448
ATATGTAGGTTAGGGGCATTCAGAAAGTAGGGAA | 1.74
ATATGTAGGTTAGGGTCATTAAGAAAGTAGGGAA | 1.97
ATATGTAGGTTTGGGTCATTCAGAAAGTAGGGAA | 2.33
ATATGTAAGTTAGGGTCATTCAGAAAGTAGGGAA | 1.77
ATATGAAGGTTAGGGTCATTCAGAAAGTAGGGAA | 2.29
CGAACTAGGTCAATGGACAGTGAAAGGCGACGTA | 0.235
CGAACTAGGTAACCAGGACAGTGAAGAGGTTGGA | -0.648
ATATGGAGGTTAGGGTCATTCAGAAAGTAGGGAA | 2.05
CGAACTAGGTCACCAGGGCAGTGAAGAGGTTGGA | 0.458
CGAACTAGGTCACCAGGACATTGAAGAGGTTGGA | 0.511
CGAACTAGGTCAAAGGACAGCGAAAGGCGACGTA | 0.165
CGAACTAGGCCACCAGGACAGTGAAGAGGTTGGA | -0.684
CGAACTAGGGCACCAGGACAGTGAAGAGGTTGGA | -1.02
CCAACTAGGTCACCAGGACAGTGAAGAGGTTGGA | 1.44
CGAACTAGGTCAAAGTACAGTGAAAGGCGACGTA | -0.202

From the supplement of paper PMC6555819
